Experimental data published in ChEMBL document CHEMBL3433997, “St. Jude Leishmania screening dataset” (2016).

Assays:
Assay type in all cases: functional
[1] = molecular target: Solute carrier family 2, facilitated glucose transporter member 1 (Homo sapiens) (UniProt P11166); test: ST_JUDE_LEISH: Cytotoxicity at 2uM final concentration against transgenic Leishmania Mexicana promastigotes LmGLUT1 that are glucose transport deficient and complemented with the human glucose transporter GLUT1. Activity is measured by DNA content using SYBR green in vitro
Solute carrier family 2, facilitated glucose transporter member 1 (Homo sapiens), sequence (P11166 whole entry): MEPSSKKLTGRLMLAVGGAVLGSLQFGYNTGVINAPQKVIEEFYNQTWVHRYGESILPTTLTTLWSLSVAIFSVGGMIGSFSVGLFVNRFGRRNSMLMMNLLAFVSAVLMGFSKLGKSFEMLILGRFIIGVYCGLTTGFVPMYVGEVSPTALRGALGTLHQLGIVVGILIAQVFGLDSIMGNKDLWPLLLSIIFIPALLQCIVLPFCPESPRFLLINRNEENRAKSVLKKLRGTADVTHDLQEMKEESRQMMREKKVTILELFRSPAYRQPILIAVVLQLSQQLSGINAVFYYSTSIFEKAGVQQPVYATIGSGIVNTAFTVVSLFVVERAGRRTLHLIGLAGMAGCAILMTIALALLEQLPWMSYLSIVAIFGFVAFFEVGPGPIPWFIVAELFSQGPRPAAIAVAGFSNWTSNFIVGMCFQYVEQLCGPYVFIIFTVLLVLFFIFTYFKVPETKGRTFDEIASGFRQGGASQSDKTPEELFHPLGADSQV

[2] = molecular target: Hexose transporter 1 (Plasmodium falciparum) (UniProt O97467); test: ST_JUDE_LEISH: Cytotoxicity at 2uM final concentration against transgenic Leishmania Mexicana promastigotes LmPfHT that are glucose transport deficient and complemented with the Plasmodium falciparum hexose transporter. Activity is measured by DNA content using SYBR green in vitro
[3] = molecular target: Glucose transporter (Leishmania mexicana) (UniProt O61059); test: ST_JUDE_LEISH: Cytotoxicity at 2uM final concentration against transgenic Leishmania Mexicana promastigotes LmGT2 that are glucose transport deficient and complemented with the L. Mexicana glucose transporter 2. Activity is measured by DNA content using SYBR green in vitro

| Structure (SMILES) | inhibition [1] [%] | inhibition [2] [%] | inhibition [3] [%] |
| --- | --- | --- | --- |
| COc1ccc(CNCc2ccsc2)cc1-c1ccc(S(=O)(=O)NCCN2CCCC2)s1 | 8.12 | 8.67 | 5.77 |
| Cc1cc(N[C@@H](Cc2ccccc2)C(=O)NCc2cccc(F)c2)nc(NCC2CCCCC2)n1 | -0.17 | 2.51 | -1.9 |
| CC(C)(C)NCc1cc(Nc2ccnc3cc(Cl)ccc23)ccc1F | 7.77 | 8.36 | 9.71 |
| O=C(Nc1ccc(Cn2ncc(N3CCCNCC3)c(Cl)c2=O)cc1)Nc1ccc(F)cc1[N+](=O)[O-] | 10.2 | 11.4 | 5.42 |
| COc1c(C2CCN(CCCCNC(=O)c3noc(-c4ccc(C#N)cc4)n3)CC2)ccc2c1CCCC2 | 2.99 | 1.9 | 2.85 |
| CCNc1cc(C(=O)N[C@@H](Cc2ccccc2)[C@H](O)CNC2(CC)CCCCC2)cc(N2CCCCS2(=O)=O)c1 | -0.15 | 0.61 | -2.89 |
| Cc1ccc2ncc(Cl)c(CCN3CCC(NCc4ccc5c(n4)NC(=O)CS5)CC3)c2n1 | 3.75 | 4.54 | 2.85 |
| NCC1CCCN1Cc1ccc(-c2ccc(-c3nc4cc(F)ccc4[nH]3)cc2)cc1 (stereo unspecified) | 8.49 | 5.64 | 4.54 |
| O=C(NCCN1CCC(c2ccncc2)CC1)c1cccc(Nc2nccc(Nc3ccc(Oc4ccccc4)cc3)n2)c1 | -0.12 | -0.29 | -0.06 |
| O=C(Nc1ccccc1Cl)c1cc2ccccc2cc1O | -2.32 | -1.17 | -0.43 |
| O=c1cc(NCCCNCc2ccc3c(c2)OC(F)(F)O3)[nH]c2ccccc12 | -0.44 | 0.16 | -1.35 |
| Cc1cc(NCCC(=O)NCCOc2ccccc2)nc(Nc2ccccc2)n1 | 5.24 | 4.64 | 0.05 |
